Results filed as inconclusive are left out. Calls of active or inactive are those of the source. Calls follow the shape of the dose curve; as a rule, active = well fitted cell-killing curve with a large enough effect; inconclusive = small, poorly fitted or top-dose-only effect, or effect the other way; inactive = flat fitted curve, though single readings scatter.
Tests used:
Assay in all cases: Primary qHTS to identify gynecologic anti-cancer compounds using libraries of approved drugs and bioactive compounds (AID 1345084); also: nearly all actives have a fitted effect of over 55% in size
[1] = tested on: C33A; conditions: Gynecologic cancer cell panel viability, ATPlite luminescence, 48 h; series mostly up to 57.5 µM
Procedure, shortened: (§1)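 Five-concentration response, 48 h; readout is ATP-driven luciferase luminescence.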

[2] = tested on: CAOV3; conditions: Gynecologic cancer cell panel viability, ATPlite luminescence, 48 h; series mostly up to 57.5 µM
Procedure, shortened: as §1

[3] = tested on: CASKI; conditions: Gynecologic cancer cell panel viability, ATPlite luminescence, 48 h; series mostly up to 57.5 µM
Procedure, shortened: as §1

[4] = tested on: Es-2; conditions: Gynecologic cancer cell panel viability, ATPlite luminescence, 48 h; series mostly up to 57.5 µM
Procedure, shortened: as §1

[5] = tested on: HeLa; conditions: Gynecologic cancer cell panel viability, ATPlite luminescence, 48 h; series mostly up to 57.5 µM
Procedure, shortened: as §1

[6] = tested on: Hek293T; conditions: Gynecologic cancer cell panel viability, ATPlite luminescence, 48 h, control line for the selectivity index; series mostly up to 57.5 µM
Procedure, shortened: as §1

[7] = tested on: JEG-3; conditions: Gynecologic cancer cell panel viability, ATPlite luminescence, 48 h; series mostly up to 57.5 µM
Procedure, shortened: as §1

[8] = tested on: OV90; conditions: Gynecologic cancer cell panel viability, ATPlite luminescence, 48 h; series mostly up to 57.5 µM
Procedure, shortened: as §1

[9] = tested on: PA-1; conditions: Gynecologic cancer cell panel viability, ATPlite luminescence, 48 h; series mostly up to 57.5 µM
Procedure, shortened: as §1

[10] = tested on: SKOV3; conditions: Gynecologic cancer cell panel viability, ATPlite luminescence, 48 h; series mostly up to 57.5 µM
Procedure, shortened: as §1

[11] = tested on: Tov-21-G; conditions: Gynecologic cancer cell panel viability, ATPlite luminescence, 48 h; series mostly up to 57.5 µM
Procedure, shortened: as §1

[12] = tested on: Tov112D; conditions: Gynecologic cancer cell panel viability, ATPlite luminescence, 48 h; series mostly up to 57.5 µM
Procedure, shortened: as §1

Measured: Potency

C=C1C(=O)O[C@@H]2C[C@H](C)[C@@]3(O)C=C(C(C)=O)[C@]4(CC3C[C@H]12)C(=O)O[C@H]1C[C@@H](C)C(CCC(C)=O)=CC[C@H]14 (stereo not given in full)
inactive: all assays above

COC(=O)c1ccc(OC(CO)C(O)c2ccc(O)c(OC)c2)c(OC)c1 (stereo not given)
inactive: all assays above

CC1=CC(=O)C(=C(C)C)CC2C1CCC2(C)O (stereo not given)
inactive: all assays above

O=C1NC(Cc2ccccc2)C(=O)N2CCCC12 (stereo not given)
inactive: all assays above

CC(=O)OC[C@H]1O[C@H](O[C@]2(CO)O[C@H](CO)[C@@H](OC(=O)/C=C/c3ccccc3)[C@@H]2O)[C@H](O)[C@@H](O)[C@@H]1O
inactive: all assays above

CC1CCC2(C(=O)O)CCC3(C)C(=CCC4C5(C)CCC(O)C(C)(CO)C5CCC43C)C2C1(C)O (stereo not given)
inactive: all assays above

Nc1nc2c(ncn2[C@@H]2O[C@@H]3COP(=O)(O)O[C@H]3[C@H]2O)c(=O)[nH]1
inactive: all assays above

CC(C)(O[C@@H]1O[C@H](CO)[C@@H](O)[C@H](O)[C@H]1O)C(OC(=O)/C=C\c1ccc(O)cc1)C(=O)OCc1ccc(O[C@@H]2O[C@H](CO)[C@@H](O)[C@H](O)[C@H]2O)cc1 (stereo not given in full)
inactive: all assays above

CC(=O)O[C@H]1CC[C@H](C)[C@@]2(C)[C@H](OC(C)=O)c3c(C)coc3C(=O)[C@H]12
inactive: all assays above

O=C(CN1C(=O)C2(CCCC2)NCC1c1cc(F)cc(F)c1)Nc1ccc2c(c1)CC1(C2)C(=O)Nc2ncccc21 (stereo not given)
inactive: all assays above

CC1=CC(=O)[C@H]2C(C)(C)CCC[C@]2(C)[C@@]1(O)CO
inactive: all assays above

CC(=O)O[C@@H]1[C@@H](CO)O[C@@](CO)(O[C@H]2O[C@H](COC(=O)/C=C/c3ccccc3)[C@@H](O)[C@H](O)[C@H]2O)[C@H]1O
inactive: all assays above

O=C(O)c1ccc(OC2OC(CO)C(O)C(O)C2O)cc1 (stereo not given)
inactive: all assays above

COc1cc(O)c([C@@H](CC(=O)N2CC(C)CC(C)C2)c2ccc3c(c2)OCO3)c(OC)c1 (stereo not given in full)
inactive: all assays above

Cc1[nH]c2ccccc2c1CCNC(=O)c1ccccc1F
inactive: all assays above

From PubChem BioAssay (NCATS)
